The record followed here is PubChem BioAssay (NCI).

The test in a line: NCI Yeast Anticancer Drug Screen. Data for the mec2-1 strain (AID 157). The note with it: S. cerevisiae mec2-1 strain, active compounds read high. How it is done: Growth inhibition of yeast strains with defined genetic alterations is measured as a screen for potential anti-cancer activity. Selected strains with alterations in DNA damage repair or cell cycle control were exposed to compounds and growth inhibition was measured relative to vehicle treated controls. The strain used in this assay is mec2-1

[1] abbreviates: at 5.0 µM (retest, dose inferred, filed as 0.5).
The mark [2] stands for this setting: at 50.0 µM (retest, dose inferred, filed as 5.0).

About 79,000 compounds went through this panel and 15% of them were active in at least one assay; those are over-represented in the sample as a whole. Values without a mark were called inactive. The source made the active and inactive calls. No stated cut-off is given here; in the data, active means growth inhibition above about 70%; inactive means the rest.

Consider `NCCNc1ccc(NCCN)c2c1C(=O)c1c(O)ccc(O)c1C2=O`, for which the growth inhibition runs as follows: (at 1.2 µM) -10%; (at 3.7 µM) 18%; under setting [1], 14%; (at 11.0 µM) 13%; (at 33.0 µM) 87% (active); under setting [2], 84% (active). Besides, the growth inhibition (at 50.0 µM) is 67.5% and the growth inhibition (at 100.0 µM) was 68%.

For `CCC/C(Cl)=N\OC(=O)Nc1cccc(C(F)(F)F)c1`, the growth inhibition was 15% (at 1.2 µM); 18% (at 3.7 µM); 16% under setting [1]; 19% (at 11.0 µM); 20% (at 33.0 µM); 98% (active) under setting [2]. The growth inhibition (at 50.0 µM) was 91.8% (active) and the growth inhibition (at 100.0 µM) is 23%.

`CC(=O)Oc1cc(-c2cc(OC(C)=O)c(OC(C)=O)c3ccccc23)c2ccccc2c1OC(C)=O`: the growth inhibition runs as follows: (at 1.2 µM) 2%; (at 3.7 µM) 9%; under setting [1], 14%; (at 11.0 µM) 12%; (at 33.0 µM) 24%; under setting [2], 70% (active). For the same molecule, the growth inhibition is 82.6% (active) (at 50.0 µM) and 79% (active) (at 100.0 µM).

For the molecule `COc1cc(C(=O)/C=C/c2ccccc2O)ccc1O`, the growth inhibition by setting is: (at 1.2 µM) -7%; (at 3.7 µM) 78% (active); under setting [1], 80% (active); (at 11.0 µM) 99% (active); (at 33.0 µM) 98% (active); under setting [2], 99% (active). For the same molecule, the growth inhibition is, setting by setting: (at 50.0 µM) 94.4% (active); (at 100.0 µM) 98% (active).

For `CC1=C(C)Cc2c(O)ccc(O)c2C1`, the growth inhibition (at 1.2 µM) was -3%; the growth inhibition (at 3.7 µM) is -3%; the growth inhibition under setting [1] was 30%; the growth inhibition (at 11.0 µM) was -3%; the growth inhibition (at 33.0 µM) is -4%; the growth inhibition under setting [2] was 99% (active). Further, the growth inhibition reads like this: (at 50.0 µM) 45.8%; (at 100.0 µM) 20%.
